{"source": "PubChem BioAssay (EPA / NIEHS)", "note": "Calls of active or inactive are those of the source. Rule for the calls: active = hit-call score of the fitted dose curve at least 0.9, where 1 is the maximum; inactive = score below 0.9."}
{"assay": "ATG_NRF2_ARE_CIS: Attagene CIS-FACTORIAL HepG2 Assay for human Nuclear Factor Erythroid 2 Related Factor 2 (NFR2) response to Antioxidant Response Elements (ARE) (AID 2282992)", "conditions": "HepG2 Attagene ARE/NRF2 reporter, transcription factor activity; actives raise or lower the signal", "experimental": "ATG_CIS is a cell-based, multiplexed-readout assay that uses HepG2, a human liver cell line, with measurements taken at 24 hours after chemical dosing in a 24-well plate.ATG_NRF2_ARE_CIS is one of 52 assay component(s) measured or calculated from the ATG_CIS assay. It is designed to make measurements of mRNA induction, a form of inducible reporter, as detected with fluorescence intensity signals by Reverse transcription polymerase chain reaction (RT-PCR) and Capillary electrophoresis technology.Data from the assay component ATG_NRF2_ARE_CIS was analyzed into 1 assay endpoint. This assay endpoint, ATG_NRF2_ARE_CIS, was analyzed with bidirectional fitting relative to DMSO as the negative control and baseline of activity. Using a type of inducible reporter, measures of mRNA for gain or loss-of-signal activity can be used to understand the reporter gene at the transcription factor-level as they relate to the gene NFE2L2. Furthermore, this assay endpoint can be referred to as a primary readout, because this assay has produced multiple assay endpoints where this one serves a reporter gene function. To generalize the intended target to other relatable targets, this assay endpoint is annotated to the dna binding intended target family, where the subfamily is basic leucine zipper.\nHuman liver HepG2 cells are transiently transfected with multiple reporter transcription units (MRTUs) in 6-well plates using FuGene 6 reagent (Roche; 3 ml FuGene/1 mg DNA). The MRTU constructs are regulated by a cis-regulating element (promoter). […] A major difference between the CIS and TRANS system is that in CIS activities of endogenous TFs are measured, whereas the TRANS assay evaluates changes in activities of exogenous, chimeric NR-Gal4 proteins. […] At the end of 24 hour incubation, total RNA was isolated using TriZol reagent (Invitrogen). The isolated RNA is then reverse-transcribed using oligo(dT) primer and Mo-MLV reverse transcriptase (Invitrogen) with DNAse I (Ambion) treatment for 30 min. The one-tenth of the produced cDNA was amplified by PCR using Taq DNA polymerase (Invitrogen) and two reporter sequence-specific primers. The PCR products were fluorescently labeled by primer extension with 6-arboxyfluorescein (6-FAM) 5'-labeled reporter sequence-specific primer (2 min at 95 C, 20 s at 68 C and 10 min at 72 C) and these products were digested with 5U of HpaI (New England Biolabs) for 2h at 37 C. The fragments were purified using Qiaquick PCR columns (Qiagen), analyzed on an ABI 3130xL genetic analyzer (Applied Biosystems) with peak positions identified by using a set of X-rhodamine (ROX)-labeled MapMarker1000 molecular weight standards (BioVentures). The raw capillary electrophoresis data was processed using Attagraph software (Attagene)."}
{"smiles": "CC(C)(Cl)Cl", "outcome": "inactive"}
{"smiles": "CC(C)C#N", "outcome": "inactive"}
{"smiles": "CC(O)CN(CC(C)O)CC(C)O", "note": "(stereo not given)", "outcome": "inactive"}
{"smiles": "O=CNC(N1CCN(C(NC=O)C(Cl)(Cl)Cl)CC1)C(Cl)(Cl)Cl", "note": "(stereo not given)", "outcome": "inactive"}
{"smiles": "N#Cc1cc(I)c(O)c(I)c1", "AC50": "28.3 µM (active)"}
{"smiles": "CCC(C)c1cc(C(C)(C)C)cc(-n2nc3ccccc3n2)c1O", "note": "(stereo not given)", "outcome": "inactive"}
{"smiles": "COCC(=O)N(c1c(C)cccc1C)N1CCOC1=O", "outcome": "inactive"}
{"smiles": "CC(C)c1ccc(O)cc1", "AC50": "49.6 µM (active)"}
{"smiles": "[Cl-].[Cl-].[Cl-].[Yb+3]", "outcome": "inactive"}
{"smiles": "ClCCCCCCCl", "outcome": "inactive"}
{"smiles": "C[N+](C)=CCl", "outcome": "inactive"}
{"smiles": "CC1(C)[C@H](C(=O)O[C@H](C#N)c2cccc(Oc3ccccc3)c2)[C@@H]1C=C(Br)Br", "outcome": "inactive"}
{"smiles": "C[N+](C)(C)CC(=O)[O-]", "outcome": "inactive"}
{"smiles": "O=C(NCNC(=O)NC1C(=O)NC(=O)N1CO)NC1C(=O)NC(=O)N1CO", "note": "(stereo not given)", "outcome": "inactive"}
{"smiles": "CN1C(=O)CCS(=O)(=O)C1c1ccc(Cl)cc1", "note": "(stereo not given)", "outcome": "inactive"}
{"smiles": "N#CCNCC#N", "outcome": "inactive"}
{"smiles": "C[N+](=O)[O-]", "outcome": "inactive"}
{"smiles": "Oc1ccc(C2(c3ccc(O)cc3)c3ccccc3-c3ccccc32)cc1", "outcome": "inactive"}
{"smiles": "CSc1nc(N=[N+]=[N-])nc(NC(C)C)n1", "AC50": "100 µM (active)"}
{"smiles": "C=C(Cl)Cl", "outcome": "inactive"}
{"smiles": "O=C(O)CCl", "outcome": "inactive"}
{"smiles": "O=C1C(Cl)=C(Cl)C(=O)C(Cl)=C1Cl", "AC50": "48.7 µM (active)"}
{"smiles": "Nc1cc(Cl)cc(Cl)c1", "outcome": "inactive"}
{"smiles": "COc1ncc(F)c2nc(S(=O)(=O)Nc3c(F)cccc3F)nn12", "outcome": "inactive"}
{"smiles": "O=c1[nH]c(Cl)c(Cl)cc1Cl", "AC50": "76.3 µM (active)"}
{"smiles": "SCc1ccco1", "AC50": "71.2 µM (active)"}
{"smiles": "N#CCCCl", "outcome": "inactive"}
{"smiles": "c1cc(OCC2CO2)ccc1Cc1ccc(OCC2CO2)cc1", "note": "(stereo not given)", "AC50": "8.95 µM (active)"}
{"smiles": "CCc1cccc(C)c1N(C(=O)CCl)[C@@H](C)COC", "AC50": "7.39 µM (active)"}
{"smiles": "O=S(=O)(c1ccccc1)c1ccccc1", "outcome": "inactive"}
{"smiles": "CCCC=NO", "outcome": "inactive"}
{"smiles": "Nc1ccc([N+](=O)[O-])cc1N", "AC50": "7.53 µM (active)"}
{"smiles": "CC=Cc1ccc2c(c1)OCO2", "outcome": "inactive"}
{"smiles": "CCC(C)c1cc([N+](=O)[O-])cc([N+](=O)[O-])c1OC(=O)C=C(C)C", "note": "(stereo not given)", "AC50": "3.47 µM (active)"}
{"smiles": "CCc1cc(C)cc(CC)c1-c1c(OC(=O)C(C)(C)C)n2n(c1=O)CCOCC2", "outcome": "inactive"}
{"smiles": "CC(C)[C@@H](C(=O)O[C@@H](C#N)c1cccc(Oc2ccccc2)c1)c1ccc(Cl)cc1", "outcome": "inactive"}
{"smiles": "O=P(O)(Oc1ccccc1)Oc1ccccc1", "outcome": "inactive"}
{"smiles": "C=CCN(CC=C)C(=O)C(Cl)Cl", "AC50": "50.9 µM (active)"}
{"smiles": "[N-]=[N+]=CC(=O)OC[C@H](N)C(=O)O", "outcome": "inactive"}
{"smiles": "O=C(NC(=O)c1c(F)cccc1F)Nc1ccc(Oc2ccc(C(F)(F)F)cc2Cl)cc1F", "AC50": "34.5 µM (active)"}
